An excerpt weighted towards active compounds, which were near 3.8% of everything screened.
Mtb hypoxia inh: inhibitors of hypoxia-regulated fluorescent reporter in Mycobacterium tuberculosis; M. tuberculosis hypoxia-regulated fluorescent reporter, fluorescence; fluorescence inhibition, % (concentration not given with the values); actives 0.1% (n = 300,000); AID 1159583; in the data active = fluorescence inhibition mostly above about 23%, no sharp cut-off; inactive = mostly below about 17%
Mtb FBA inh: inhibitors of M. tuberculosis fructose-bisphosphate aldolase | P9WQA3 | purified M. tuberculosis FBA, fluorescence read-out | inhibition, % at 1 µM | actives 2.3% (n = 360,000); in the data active = inhibition above about 27%
Target sequence (P9WQA3 whole entry, looked up): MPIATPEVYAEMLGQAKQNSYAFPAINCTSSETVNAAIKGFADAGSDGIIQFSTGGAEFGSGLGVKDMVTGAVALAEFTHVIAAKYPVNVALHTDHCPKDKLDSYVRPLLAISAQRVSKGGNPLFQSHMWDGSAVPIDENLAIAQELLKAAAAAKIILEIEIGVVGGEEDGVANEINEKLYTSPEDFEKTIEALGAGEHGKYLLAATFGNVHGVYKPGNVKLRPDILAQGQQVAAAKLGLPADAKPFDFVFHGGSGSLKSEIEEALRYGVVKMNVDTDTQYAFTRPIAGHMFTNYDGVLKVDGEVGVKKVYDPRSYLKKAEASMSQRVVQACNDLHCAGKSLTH
PrP UTR inh: inhibition of PrP 5' UTR reporter expression; actives 0.35% (n = 340,000); AID 488862; inhibition, % (test concentration not listed); cell-based PrP 5' UTR mRNA reporter, plate reader; in the data active = inhibition above about 52%
PrPC surface inh: inhibitors of human cell surface prion protein PrPC | P04156 | TR-FRET read-out | inhibition, % at 13.8 µM | actives 0.43% (n = 370,000) | AID 720596; in the data active = inhibition above about 24%
Y pestis TopoI: inhibitors of Yersinia pestis topoisomerase I; activity, % at 10 µM; AID 504884; actives 0.064% (n = 360,000); Y. pestis Topo-I cleavage product accumulation, plate reader; in the data active = activity above about 50%, passing the limit was not always enough
GDH-TPI inh: counter-screen for M. tuberculosis FBA inhibitors: GDH-TPI coupled enzymes | GDH-TPI coupled enzyme counterscreen, NADH absorbance | inhibition, % at 4.8 µM | actives 1.2% (n = 360,000) | AID 588335; in the data active = inhibition above about 30%
Hits are given with their value.

How did CCN(CC(=O)Nc1ccc(NC(C)=O)cc1)C(=O)/C=C/c1ccc(C)o1 do in these assays?
Mtb hypoxia inh: inactive; Mtb FBA inh: inactive; PrP UTR inh: inactive; PrPC surface inh: inactive; Y pestis TopoI: inactive; GDH-TPI inh: 35

What do the screens show for `COC1=C(C)C(O)=C(C(=O)C=Cc2ccccc2)C(=O)C1(C)C`?
Mtb hypoxia inh: inactive

How did Cc1c(C(=O)NN=Cc2ccncc2)nnn1-c1nonc1N do in these assays?
Mtb hypoxia inh: inactive

Results for Cc1ccccc1-n1c(C)cc(/C=N/NC(=O)c2ccncc2)c1C ?
Mtb FBA inh: inactive; PrPC surface inh: inactive; Y pestis TopoI: inactive; GDH-TPI inh: 31.2

Results for COc1ccc(C2CC(=O)C=C(c3ccc4ccccc4c3)C2)cc1OC (stereo unspecified) ?
Mtb hypoxia inh: inactive

What do the screens show for `COc1ccccc1-c1cc(C(=O)NN=Cc2ccc(C)s2)c2ccccc2n1`?
Mtb hypoxia inh: inactive

How did CCN(CC)CCCNc1cc(C)c(C#N)c2nc3ccccc3n12 do in these assays?
Mtb FBA inh: 116; PrPC surface inh: inactive; Y pestis TopoI: inactive; GDH-TPI inh: inactive

How did COc1cc(C=NNC(=O)CCc2c(C)n[nH]c2C)cc(OC)c1OC do in these assays?
Mtb hypoxia inh: inactive

What do the screens show for `COc1ccc(NC(=O)Cn2cc(C(=O)c3ccco3)c3ccccc32)cc1`?
Mtb hypoxia inh: inactive; Mtb FBA inh: inactive; PrP UTR inh: inactive; PrPC surface inh: inactive; Y pestis TopoI: inactive; GDH-TPI inh: 31

How did Cc1c2ccncc2c(C)c2c1[nH]c1ccccc12 do in these assays?
Mtb hypoxia inh: 60; Mtb FBA inh: inactive; PrP UTR inh: inactive; Y pestis TopoI: inactive; GDH-TPI inh: inactive

How did CCn1c(=O)c2[nH]c(Cl)nc2n(CC)c1=O do in these assays?
Mtb FBA inh: inactive; PrPC surface inh: inactive; Y pestis TopoI: inactive; GDH-TPI inh: inactive

How did COc1ccc2nc(-c3ccccc3)[nH]c2c1 do in these assays?
Mtb hypoxia inh: inactive; Mtb FBA inh: 150; PrP UTR inh: inactive; PrPC surface inh: inactive; Y pestis TopoI: inactive; GDH-TPI inh: inactive

Results for CCOc1ccc2nc(-c3ccccc3)[nH]c2c1 ?
Mtb hypoxia inh: inactive; Mtb FBA inh: 189; PrP UTR inh: inactive; PrPC surface inh: inactive; Y pestis TopoI: inactive; GDH-TPI inh: inactive

What do the screens show for `O=C(CC1CC=CCCCC(=O)OCC2CCCN2C1=O)NCCO` (stereo unspecified)?
Mtb hypoxia inh: inactive

How did COc1ccc(-c2c(-c3ccsc3)oc3ccc(N4CCOCC4)cc23)cn1 do in these assays?
Mtb hypoxia inh: inactive; Mtb FBA inh: inactive; PrP UTR inh: inactive; PrPC surface inh: inactive; Y pestis TopoI: inactive; GDH-TPI inh: inactive

How did O=C1/C(=C/c2cccnc2)CC/C1=C\c1cccnc1 do in these assays?
Mtb hypoxia inh: inactive; Mtb FBA inh: inactive; PrP UTR inh: inactive; PrPC surface inh: inactive; Y pestis TopoI: inactive; GDH-TPI inh: 53.8

How did Cc1nn(Cc2ccccc2)c(C)c1/C=N/NC(=O)c1ccccc1O do in these assays?
Mtb FBA inh: inactive; PrP UTR inh: inactive; PrPC surface inh: inactive; Y pestis TopoI: inactive; GDH-TPI inh: 36

What do the screens show for `O=C(Nc1ccc(Br)cc1F)C1CCCN(S(=O)(=O)c2cnc[nH]2)C1` (stereo unspecified)?
Mtb FBA inh: inactive; PrP UTR inh: inactive; PrPC surface inh: inactive; Y pestis TopoI: inactive; GDH-TPI inh: inactive

How did O=C1NCCCC1=NNc1ccc(Br)cc1 do in these assays?
Mtb hypoxia inh: inactive

What do the screens show for `Nc1[nH]c(=O)[nH]c(=O)c1N=Cc1ccccc1`?
Mtb FBA inh: 43.1; PrP UTR inh: inactive; Y pestis TopoI: inactive; GDH-TPI inh: inactive

Results for Nc1nc(N)c2nc(-c3ccccc3)c(N)nc2n1 ?
Mtb hypoxia inh: inactive; PrP UTR inh: inactive; PrPC surface inh: inactive; Y pestis TopoI: inactive; GDH-TPI inh: 32.6

What do the screens show for `COC(=O)c1sccc1-c1ccc(/C=N/OC(=O)c2ccccc2)o1`?
Mtb FBA inh: inactive; PrP UTR inh: inactive; PrPC surface inh: inactive; Y pestis TopoI: inactive; GDH-TPI inh: 30.8

What do the screens show for `COC(=O)CSc1nc2nc(C)c(Br)cc2[nH]1`?
Mtb hypoxia inh: inactive; Mtb FBA inh: inactive; PrP UTR inh: inactive; PrPC surface inh: inactive; Y pestis TopoI: inactive; GDH-TPI inh: inactive

Results for NC(=O)CSc1nc2sc(-c3ccccc3)cc2c(=O)n1N ?
Mtb FBA inh: inactive; PrP UTR inh: inactive; PrPC surface inh: inactive; Y pestis TopoI: inactive; GDH-TPI inh: 35

Results for COc1ccc(C(CCN2CCOCC2)c2c(O)cc(OC)cc2OC)cc1 (stereo unspecified) ?
Mtb hypoxia inh: inactive; Mtb FBA inh: inactive; PrP UTR inh: inactive; PrPC surface inh: inactive; Y pestis TopoI: inactive; GDH-TPI inh: inactive

What do the screens show for `Cc1ccc(C(=O)OCC(=O)c2cc(C)n(CC3CCCO3)c2C)cc1` (stereo unspecified)?
Mtb hypoxia inh: inactive; Mtb FBA inh: inactive; PrP UTR inh: inactive; PrPC surface inh: inactive; Y pestis TopoI: inactive; GDH-TPI inh: inactive

What do the screens show for `CCc1cc(C(=O)COc2ccccc2F)c(O)cc1O`?
Mtb hypoxia inh: inactive; Mtb FBA inh: inactive; PrP UTR inh: inactive; PrPC surface inh: inactive; Y pestis TopoI: inactive; GDH-TPI inh: 38

How did O=C1CS/C(=N/N=C/c2cccs2)N1Cc1ccc(F)cc1 do in these assays?
Mtb FBA inh: inactive; PrPC surface inh: inactive; Y pestis TopoI: inactive; GDH-TPI inh: 37

How did COc1ccc(OC)c(C2=CC(=O)CC(c3ccc4c(c3)OCO4)C2)c1 (stereo unspecified) do in these assays?
Mtb hypoxia inh: inactive

Results for COc1cc2c(cc1OC)-c1cc(NC3CCCCCC3)nc(=O)n1CC2 ?
Mtb hypoxia inh: inactive; Mtb FBA inh: inactive; PrP UTR inh: inactive; PrPC surface inh: inactive; Y pestis TopoI: inactive; GDH-TPI inh: 31.0

Results for NC(=NN=Cc1ccc(O)cc1)N[N+](=O)[O-] ?
Mtb hypoxia inh: inactive

Results for CSCCC(Nc1ncnc2sc(C)c(C)c12)C(=O)O (stereo unspecified) ?
Mtb hypoxia inh: inactive

How did Cc1oc2c(C)c3oc(=O)c4c(c3cc2c1C)CCCC4 do in these assays?
Mtb hypoxia inh: inactive; Mtb FBA inh: inactive; PrP UTR inh: inactive; PrPC surface inh: inactive; Y pestis TopoI: inactive; GDH-TPI inh: inactive

What do the screens show for `COc1ccc(/C=N/Nc2ncnc3scc(-c4ccccc4)c23)cc1OC`?
Mtb FBA inh: inactive; PrP UTR inh: inactive; PrPC surface inh: inactive; Y pestis TopoI: inactive; GDH-TPI inh: 48

What do the screens show for `CCSc1ncnc2sc3c(c12)CCC3`?
Mtb hypoxia inh: inactive; Mtb FBA inh: inactive; PrP UTR inh: inactive; PrPC surface inh: inactive; Y pestis TopoI: inactive; GDH-TPI inh: inactive

Screening results: PubChem, several laboratories
